Source: the supplement of paper PMC11732987, “Enantioselective OTUD7B fragment discovery through chemoproteomics screening and high-throughput optimisation” (Communications Chemistry, 2025)

Legend:
Assay in all cases: log2 ratio of Biotin-Ahx-Ub-VS probe labelling (fragment/DMSO); higher = less target engagement (more negative = stronger competition), active = hit call of the paper (q ≤ 0.05, log2 ratio ≤ -1)
Details in all cases: compound concentration: 200 uM; treatment time: 3 h
USP19 = target: T1, USP19 (UniProt O94966)
T1 sequence (whole entry): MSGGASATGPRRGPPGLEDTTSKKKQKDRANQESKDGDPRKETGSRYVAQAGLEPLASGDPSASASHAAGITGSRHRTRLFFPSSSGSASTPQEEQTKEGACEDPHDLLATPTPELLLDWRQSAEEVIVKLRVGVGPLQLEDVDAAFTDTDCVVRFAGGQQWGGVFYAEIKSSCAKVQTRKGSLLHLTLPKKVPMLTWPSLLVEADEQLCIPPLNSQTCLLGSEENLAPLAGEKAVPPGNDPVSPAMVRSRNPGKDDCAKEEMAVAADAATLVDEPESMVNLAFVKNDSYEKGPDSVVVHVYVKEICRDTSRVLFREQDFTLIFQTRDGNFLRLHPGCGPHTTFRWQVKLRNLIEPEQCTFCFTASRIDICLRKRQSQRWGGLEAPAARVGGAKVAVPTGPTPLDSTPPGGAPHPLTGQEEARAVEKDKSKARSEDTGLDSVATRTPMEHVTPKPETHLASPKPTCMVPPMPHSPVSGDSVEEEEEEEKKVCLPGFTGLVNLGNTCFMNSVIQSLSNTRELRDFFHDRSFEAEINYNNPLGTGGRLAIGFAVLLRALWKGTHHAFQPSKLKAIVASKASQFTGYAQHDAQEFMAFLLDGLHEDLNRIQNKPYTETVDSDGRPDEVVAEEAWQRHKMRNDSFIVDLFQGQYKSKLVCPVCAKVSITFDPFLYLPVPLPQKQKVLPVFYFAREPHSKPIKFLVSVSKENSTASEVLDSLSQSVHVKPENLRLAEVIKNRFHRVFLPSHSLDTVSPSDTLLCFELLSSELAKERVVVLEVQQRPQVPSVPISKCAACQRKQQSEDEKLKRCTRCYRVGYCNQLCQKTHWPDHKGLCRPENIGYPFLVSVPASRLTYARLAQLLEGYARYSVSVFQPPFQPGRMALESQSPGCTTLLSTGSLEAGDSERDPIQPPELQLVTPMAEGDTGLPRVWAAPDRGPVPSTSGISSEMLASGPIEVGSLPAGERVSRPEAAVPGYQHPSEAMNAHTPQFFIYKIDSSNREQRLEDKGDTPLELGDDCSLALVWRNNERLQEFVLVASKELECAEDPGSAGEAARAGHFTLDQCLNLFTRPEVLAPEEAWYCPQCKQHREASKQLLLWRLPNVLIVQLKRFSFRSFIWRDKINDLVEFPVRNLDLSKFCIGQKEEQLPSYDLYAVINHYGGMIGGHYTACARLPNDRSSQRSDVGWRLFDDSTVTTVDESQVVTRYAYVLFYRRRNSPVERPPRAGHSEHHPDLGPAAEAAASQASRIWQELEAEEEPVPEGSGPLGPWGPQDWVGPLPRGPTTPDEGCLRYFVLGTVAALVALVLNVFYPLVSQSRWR
Method in brief: (§1)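 Each value is an average log2 ratio of fragment to vehicle, tested by unpaired t-test. The underlying Spectronaut label-free quantities were global-median-normalised, and only proteins with ≥2 unique peptides were included. Triplicate HEK293T lysate samples (495 µg) were exposed to fragment at 200 µM or vehicle for 3 h, then to Biotin-Ahx-Ub-VS at 0.5 µM final for 1 h, before NeutrAvidin enrichment of labelled DUBs, LysC and trypsin digestion, and diaPASEF LC-MS/MS.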

USP22 = target: T2, USP22 (UniProt Q9UPT9)
T2 sequence (whole entry): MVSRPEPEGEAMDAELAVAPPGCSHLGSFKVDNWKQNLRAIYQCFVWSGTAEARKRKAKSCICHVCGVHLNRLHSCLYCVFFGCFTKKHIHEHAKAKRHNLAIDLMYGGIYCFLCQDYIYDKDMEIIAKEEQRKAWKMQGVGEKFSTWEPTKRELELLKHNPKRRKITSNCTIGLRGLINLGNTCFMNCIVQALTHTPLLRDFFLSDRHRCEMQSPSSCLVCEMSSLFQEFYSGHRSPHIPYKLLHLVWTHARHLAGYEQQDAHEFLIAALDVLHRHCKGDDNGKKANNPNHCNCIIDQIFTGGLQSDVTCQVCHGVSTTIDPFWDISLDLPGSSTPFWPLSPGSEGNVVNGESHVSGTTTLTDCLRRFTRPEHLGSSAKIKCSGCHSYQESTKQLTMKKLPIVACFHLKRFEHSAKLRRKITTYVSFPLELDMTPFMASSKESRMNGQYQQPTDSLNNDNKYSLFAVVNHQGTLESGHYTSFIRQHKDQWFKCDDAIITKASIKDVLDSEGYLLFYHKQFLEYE
Method in brief: as §1

USP24 = USP24 (UniProt Q9UPU5)
Method in brief: as §1

USP25 = target: T3, USP25 (UniProt Q9UHP3)
T3 sequence (whole entry): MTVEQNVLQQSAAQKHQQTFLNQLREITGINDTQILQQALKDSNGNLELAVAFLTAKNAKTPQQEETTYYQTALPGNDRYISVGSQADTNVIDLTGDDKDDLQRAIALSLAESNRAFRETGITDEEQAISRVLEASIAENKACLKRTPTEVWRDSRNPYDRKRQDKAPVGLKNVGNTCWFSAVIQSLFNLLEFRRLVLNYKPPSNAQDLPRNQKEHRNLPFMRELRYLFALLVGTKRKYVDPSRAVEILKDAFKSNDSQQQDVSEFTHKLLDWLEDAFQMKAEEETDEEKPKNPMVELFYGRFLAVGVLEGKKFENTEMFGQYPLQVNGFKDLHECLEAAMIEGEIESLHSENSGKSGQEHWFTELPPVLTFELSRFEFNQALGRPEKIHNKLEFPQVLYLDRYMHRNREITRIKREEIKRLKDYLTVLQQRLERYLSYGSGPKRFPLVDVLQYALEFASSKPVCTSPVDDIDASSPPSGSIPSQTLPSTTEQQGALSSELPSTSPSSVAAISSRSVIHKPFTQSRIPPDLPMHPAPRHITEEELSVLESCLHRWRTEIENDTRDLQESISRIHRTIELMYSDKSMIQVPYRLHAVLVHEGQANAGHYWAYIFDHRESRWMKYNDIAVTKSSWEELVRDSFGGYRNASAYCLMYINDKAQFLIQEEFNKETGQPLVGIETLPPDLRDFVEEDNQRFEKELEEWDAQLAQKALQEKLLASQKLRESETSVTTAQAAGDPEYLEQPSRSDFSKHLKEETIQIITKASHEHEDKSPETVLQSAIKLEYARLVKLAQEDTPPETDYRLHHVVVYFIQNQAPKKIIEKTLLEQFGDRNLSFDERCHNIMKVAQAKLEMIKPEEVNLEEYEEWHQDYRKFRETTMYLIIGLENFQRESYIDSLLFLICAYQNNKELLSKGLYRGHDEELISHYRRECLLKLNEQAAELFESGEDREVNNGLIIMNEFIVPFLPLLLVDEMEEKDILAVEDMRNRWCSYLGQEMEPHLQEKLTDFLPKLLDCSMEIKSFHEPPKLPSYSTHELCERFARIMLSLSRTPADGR
Method in brief: as §1

USP28 = target: T4, USP28 (UniProt Q96RU2)
T4 sequence (whole entry): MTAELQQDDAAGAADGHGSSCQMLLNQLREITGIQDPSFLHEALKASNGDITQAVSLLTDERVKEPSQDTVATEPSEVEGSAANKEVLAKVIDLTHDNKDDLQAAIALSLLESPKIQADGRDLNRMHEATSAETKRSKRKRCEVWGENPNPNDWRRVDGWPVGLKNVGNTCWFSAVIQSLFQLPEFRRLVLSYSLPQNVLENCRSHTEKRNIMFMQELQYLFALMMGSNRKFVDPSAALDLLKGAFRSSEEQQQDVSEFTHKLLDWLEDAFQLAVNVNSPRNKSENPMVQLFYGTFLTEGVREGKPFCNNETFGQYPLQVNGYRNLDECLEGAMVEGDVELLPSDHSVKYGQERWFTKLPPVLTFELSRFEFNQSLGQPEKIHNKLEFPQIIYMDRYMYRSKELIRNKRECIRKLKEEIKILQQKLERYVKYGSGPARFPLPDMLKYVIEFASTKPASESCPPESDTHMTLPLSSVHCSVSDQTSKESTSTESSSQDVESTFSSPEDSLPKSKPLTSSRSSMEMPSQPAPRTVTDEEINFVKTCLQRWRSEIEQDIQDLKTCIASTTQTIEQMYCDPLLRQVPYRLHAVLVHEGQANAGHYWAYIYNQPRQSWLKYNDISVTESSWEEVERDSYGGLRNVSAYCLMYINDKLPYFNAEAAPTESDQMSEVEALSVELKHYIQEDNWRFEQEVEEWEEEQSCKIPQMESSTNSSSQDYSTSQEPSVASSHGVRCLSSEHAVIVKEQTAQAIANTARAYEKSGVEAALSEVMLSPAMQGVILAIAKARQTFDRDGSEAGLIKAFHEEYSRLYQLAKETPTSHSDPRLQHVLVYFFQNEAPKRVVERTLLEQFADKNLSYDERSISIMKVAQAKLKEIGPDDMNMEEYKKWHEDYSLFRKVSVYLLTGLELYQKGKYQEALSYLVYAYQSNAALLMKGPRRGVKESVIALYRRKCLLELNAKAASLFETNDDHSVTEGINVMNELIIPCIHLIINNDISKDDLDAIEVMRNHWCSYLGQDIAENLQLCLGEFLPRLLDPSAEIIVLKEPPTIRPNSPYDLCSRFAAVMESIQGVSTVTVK
Method in brief: as §1

Measured: log2 ratio of Biotin-Ahx-Ub-VS probe labelling

Sequence of USP24 (Q9UPU5 whole entry): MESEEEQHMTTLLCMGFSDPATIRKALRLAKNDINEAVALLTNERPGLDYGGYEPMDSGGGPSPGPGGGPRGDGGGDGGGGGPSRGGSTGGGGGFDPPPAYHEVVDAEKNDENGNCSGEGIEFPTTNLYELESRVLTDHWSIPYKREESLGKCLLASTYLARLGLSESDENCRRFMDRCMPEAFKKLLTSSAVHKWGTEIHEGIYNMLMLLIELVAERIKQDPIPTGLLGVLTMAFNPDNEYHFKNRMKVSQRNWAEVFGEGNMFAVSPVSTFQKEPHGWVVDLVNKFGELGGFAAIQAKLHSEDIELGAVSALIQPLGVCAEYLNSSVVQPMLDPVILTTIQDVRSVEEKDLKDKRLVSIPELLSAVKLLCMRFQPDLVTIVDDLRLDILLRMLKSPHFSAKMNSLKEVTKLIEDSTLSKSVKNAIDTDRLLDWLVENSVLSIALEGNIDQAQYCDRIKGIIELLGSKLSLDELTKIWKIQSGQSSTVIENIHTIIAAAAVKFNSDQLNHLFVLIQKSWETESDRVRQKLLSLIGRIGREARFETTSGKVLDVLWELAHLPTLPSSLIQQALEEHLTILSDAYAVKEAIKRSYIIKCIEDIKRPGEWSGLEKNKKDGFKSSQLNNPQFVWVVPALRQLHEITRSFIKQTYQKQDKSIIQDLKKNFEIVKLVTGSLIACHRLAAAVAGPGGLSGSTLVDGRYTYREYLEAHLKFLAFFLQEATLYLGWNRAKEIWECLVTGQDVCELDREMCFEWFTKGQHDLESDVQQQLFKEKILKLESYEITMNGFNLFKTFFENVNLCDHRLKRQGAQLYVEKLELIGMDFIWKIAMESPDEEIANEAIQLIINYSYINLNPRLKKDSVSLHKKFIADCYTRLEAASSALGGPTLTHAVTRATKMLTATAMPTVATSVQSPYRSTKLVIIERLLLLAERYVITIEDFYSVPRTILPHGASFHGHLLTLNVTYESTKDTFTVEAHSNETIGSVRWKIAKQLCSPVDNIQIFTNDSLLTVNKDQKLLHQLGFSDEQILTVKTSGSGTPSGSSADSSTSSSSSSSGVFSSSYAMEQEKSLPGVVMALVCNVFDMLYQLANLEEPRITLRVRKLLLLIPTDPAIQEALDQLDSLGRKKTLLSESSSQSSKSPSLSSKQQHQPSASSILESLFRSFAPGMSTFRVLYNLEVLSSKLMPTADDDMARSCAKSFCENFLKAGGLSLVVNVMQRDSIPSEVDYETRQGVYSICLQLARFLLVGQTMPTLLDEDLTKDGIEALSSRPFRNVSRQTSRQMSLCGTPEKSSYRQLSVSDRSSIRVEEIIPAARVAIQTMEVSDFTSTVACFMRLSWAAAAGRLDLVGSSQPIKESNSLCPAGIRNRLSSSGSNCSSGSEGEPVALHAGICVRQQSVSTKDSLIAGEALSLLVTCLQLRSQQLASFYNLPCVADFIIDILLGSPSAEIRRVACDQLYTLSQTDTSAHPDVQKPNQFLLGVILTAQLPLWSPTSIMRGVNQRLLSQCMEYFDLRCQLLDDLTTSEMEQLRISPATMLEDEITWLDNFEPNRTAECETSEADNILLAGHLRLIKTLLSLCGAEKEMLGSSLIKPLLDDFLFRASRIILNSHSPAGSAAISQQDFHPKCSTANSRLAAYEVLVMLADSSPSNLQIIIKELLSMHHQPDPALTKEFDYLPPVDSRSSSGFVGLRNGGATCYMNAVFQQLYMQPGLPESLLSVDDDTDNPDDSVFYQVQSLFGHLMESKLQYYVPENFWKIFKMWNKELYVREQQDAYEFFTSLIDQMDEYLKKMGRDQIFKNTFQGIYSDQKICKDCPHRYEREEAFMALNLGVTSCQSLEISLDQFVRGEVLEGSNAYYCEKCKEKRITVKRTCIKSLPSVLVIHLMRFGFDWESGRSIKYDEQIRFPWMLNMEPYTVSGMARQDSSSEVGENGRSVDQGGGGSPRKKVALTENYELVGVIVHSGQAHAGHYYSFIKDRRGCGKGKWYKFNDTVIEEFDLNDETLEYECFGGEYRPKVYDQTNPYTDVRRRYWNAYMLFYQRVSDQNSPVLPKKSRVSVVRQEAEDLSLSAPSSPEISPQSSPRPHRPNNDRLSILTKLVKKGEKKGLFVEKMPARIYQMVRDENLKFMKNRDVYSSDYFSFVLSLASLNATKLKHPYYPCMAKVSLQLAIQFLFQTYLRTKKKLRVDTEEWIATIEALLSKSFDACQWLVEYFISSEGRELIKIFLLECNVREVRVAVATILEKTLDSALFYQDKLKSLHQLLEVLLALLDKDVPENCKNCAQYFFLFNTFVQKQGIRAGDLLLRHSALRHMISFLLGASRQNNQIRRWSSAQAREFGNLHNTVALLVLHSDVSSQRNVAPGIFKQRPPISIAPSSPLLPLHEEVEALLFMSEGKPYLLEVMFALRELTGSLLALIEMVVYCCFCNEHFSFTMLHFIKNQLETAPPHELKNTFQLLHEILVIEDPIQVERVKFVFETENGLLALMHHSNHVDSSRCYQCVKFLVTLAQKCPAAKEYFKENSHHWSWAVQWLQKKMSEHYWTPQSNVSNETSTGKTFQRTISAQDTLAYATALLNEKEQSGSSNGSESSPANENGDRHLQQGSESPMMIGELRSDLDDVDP

CCN1C(=O)C2CN(C(=O)CCl)CCN2C1=O (stereo not given)
inactive: USP19 -0.175 | USP22 0.199 | USP24 -0.0184 | USP25 -0.141 | USP28 -0.324
